This is a sample that favours compounds with a hit; in the whole collection about 3.1% have one here.
A549 tox: kills or reduces viability of A549 cells in Nrf2 counter-screen; Potency, µM (top dose mostly 46 µM), actives largely listed as inhibitors; A549 ARE-Fluc cells, CellTiter-Fluor viability, 18-24 h; AID 504648; 0.16% of 390,000 active
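A549 ARE_Fluc cells in 5% FBS OPTI-MEM were exposed to compounds in concentration-response for 18-24 h at 37 deg C. Viability was read by CellTiter-Fluor fluorescence (Ex 405/Em 525) after 30 min, before the luciferase read.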
rTrxR1 inhibitor: blocks rat thioredoxin reductase 1 | O89049 | recombinant rTrxR1, NADPH fluorescence consumption, selenite substrate | Potency, µM (top dose mostly 114 µM), most hits filed as inhibitors | 1% of 390,000 active; also: nearly all actives have a fitted effect of over 65% in size
Target sequence (O89049 whole entry, looked up): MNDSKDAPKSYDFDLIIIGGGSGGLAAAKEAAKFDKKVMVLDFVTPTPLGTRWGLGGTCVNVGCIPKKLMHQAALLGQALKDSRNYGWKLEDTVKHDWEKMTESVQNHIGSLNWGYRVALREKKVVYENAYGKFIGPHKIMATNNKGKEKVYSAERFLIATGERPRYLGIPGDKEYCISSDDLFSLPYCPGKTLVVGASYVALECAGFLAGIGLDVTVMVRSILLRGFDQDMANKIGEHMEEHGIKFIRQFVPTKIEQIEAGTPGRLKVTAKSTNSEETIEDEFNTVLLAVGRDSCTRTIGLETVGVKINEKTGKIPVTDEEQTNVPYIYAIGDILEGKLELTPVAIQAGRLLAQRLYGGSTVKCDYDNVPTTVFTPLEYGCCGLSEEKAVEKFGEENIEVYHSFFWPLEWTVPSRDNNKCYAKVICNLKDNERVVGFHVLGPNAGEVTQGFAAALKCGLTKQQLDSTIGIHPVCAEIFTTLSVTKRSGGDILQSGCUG
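Rat TrxR1 (90 nM in the dispensed reagent) was pre-reduced with 400 uM NADPH for 5 min at room temperature, then incubated with compound for 15 min. After 400 uM selenite was added, NADPH fluorescence (Ex 340/Em 450 nm) was followed for 8 min.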
mIDH1 inhibitor: human IDH1 R132H inhibition; O75874; IDH1-R132H enzyme, NADPH consumption, diaphorase/resazurin fluorescence; Potency, µM (doses to about 76.6 µM), most hits filed as inhibitors; 0.093% of 390,000 active; also: nearly all actives have a fitted effect of over 65% in size
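IDH1-R132H (0.5 ug/mL dispensed) in pH 7.5 Tris buffer was preincubated 30 min with compound, then given a substrate mix of 0.016 mM NADPH and 2 mM alpha-KG for 80 min at room temperature; remaining NADPH was read by diaphorase/resazurin fluorescence.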
TrxR1 substrate: rat thioredoxin reductase 1 substrate activity; O89049; purified TrxR1 substrate turnover, NADPH consumption readout; Potency, µM (series often up to 114 µM); 0.01% of 390,000 active; also: nearly all actives have a fitted effect of over 50% in size
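Rat TrxR1, dispensed at 90 nM, was prereduced with 400 uM NADPH (final) for 5 min at ~22 deg C, then incubated with compound 15 min before 400 uM selenite. A first-read NADPH fluorescence drop versus no-compound background flagged substrates.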
Nrf2 block: blocks Nrf2 signaling. Potency, µM (top dose mostly 46 µM), hits mostly inhibitors. A549 ARE-Fluc reporter, luciferase luminescence, 18-24 h. 2.1% of 360,000 active. AID 504444; also: nearly all actives have a fitted effect of over 60% in size
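Nrf2 function is reported as luminescence of an ARE-controlled luciferase in A549 cells. Compounds were tested at several concentrations, and a CellTiter-Fluor read on the same wells flagged cytotoxicity.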
Mito fusion act: inhibitors of mitochondrial division or activators of mitochondrial fusion | 0.23% of 320,000 active | Potency, µM (doses to about 46.1 µM), hits mostly activators | S. cerevisiae fusion-defective mutant growth rescue, CellTiterGlo 48 h; also: nearly all actives have a fitted effect of over 45% in size
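Luminescent cell viability in 1536-well qHTS format served as the measure of rescued growth in ts fusion-mutant S. cerevisiae cultured on non-fermentable YPEG for 48 hours at 37C.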
Hits are given with their value; . = inactive; ? = inconclusive; / = no result shown; [ ] = remark or other dose. Calls follow the shape of the dose curve; as a rule, active = well fitted curve in the direction sought with a large enough effect; inconclusive = small, poorly fitted or top-dose-only effect, or another doubt; inactive = no such curve, though single readings can be large; an effect the other way counts as inactive or inconclusive.

SMILES	A549 tox	rTrxR1 inhibitor	mIDH1 inhibitor	TrxR1 substrate	Nrf2 block	Mito fusion act
CCS(=O)(=O)c1nc(S(=O)(=O)c2ccc(C)cc2)c(NC(C)c2ccccc2)s1 (stereo not drawn)	.	.	.	.	.	/
Cc1ccc(CNC(=O)C(=O)NCC2OCCN2S(=O)(=O)c2ccc3c(c2)OCCO3)cc1 (stereo not drawn)	.	.	.	.	10.3µM	.
S=C(NCCCN(Cc1ccc(Cl)c(Cl)c1)c1ccc(Br)cn1)NCCc1cnc[nH]1	.	/	/	/	.	/
CN(NS(=O)(=O)c1ccc(Br)cc1)c1nc(C(F)(F)F)nc2ccccc12	?	.	.	.	21µM	.
CCc1ccc(OCC2c3cc(OC)c(OC)cc3CCN2C(=S)NC)cc1 (stereo not drawn)	.	.	.	.	18µM	.
O=C(CCl)Nc1cc(SCC(O)CO)cc([N+](=O)[O-])c1 (stereo not drawn)	6.5µM	5.6µM	.	.	4.6µM	.
O=C(Nc1ccc(Cl)cc1Cl)c1cnn2c1NC(=C1CC1)C=C2C(F)F	/	.	/	.	/	/
Cc1ccc(/C=C2/NC(=O)N(c3ccccc3)C2=O)o1	/	50.1µM	.	.	.	.
NCCCCCc1nnc(SCc2ccccc2Cl)o1	?	.	.	.	13µM	.
Cc1cc2c(=O)c(C(=O)c3ccncc3)cn(CC(=O)Nc3cccc(C)c3C)c2cc1C	.	.	.	.	/	/
CC(=O)c1ccc(N=C2C(=O)Nc3ccccc32)cc1	.	.	26µM	.	.	.
CNc1c(Br)cc(C=O)cc1Br	/	.	/	.	/	/
O=C(NC1CCCCC1)Sc1ccc(Cl)cc1	.	17.8µM	.	.	.	.
Cc1cc2c(s1)c1cnn(Cc3ccccc3)c(=O)c1n2C	.	/	/	/	?	/
O=c1c2ccccc2nc(/C=C/c2ccc(Br)cc2)n1CCCO	.	.	.	.	.	?
O=C(Nc1ccccc1)C1CCCN(C(=O)c2ccc(Cl)cc2)C1 (stereo not drawn)	.	.	.	.	?	.
O=C1Nc2ccccc2C1=Nc1ccc(F)cc1	.	.	.	.	.	.
COc1ccc(NC(=O)N2CCN(c3cccc(C(F)(F)F)c3)CC2)cc1	.	.	.	.	.	.
Cc1ccc(S(=O)(=O)Nc2nc3ccccc3nc2Nc2cccc(S(=O)(=O)N3CCCC3)c2)cc1	.	.	.	.	9.2µM	.
CC(=O)c1c(C)[nH]c(C(=O)OCC(=O)Nc2ccc(Cl)cc2[N+](=O)[O-])c1C	.	.	.	.	20.6µM	.
CCSc1nnc(SCC(=O)c2c(N)n(C)c(=O)n(C)c2=O)s1	.	.	.	.	21µM	.
CCn1cc(C(=O)N2CCN(c3ccccc3F)CC2)c(=O)c2cc(S(=O)(=O)N(C)C3CCCCC3)ccc21	.	.	.	.	.	/
Cc1cc(C)c(S(=O)(=O)/N=C2\C=CC(=O)C(Cl)=C2)c(C)c1	.	18µM	.	.	/	.
CC1(C)OC(=O)C2(Cc3ccccc3N3CCC(c4ccccc4)CC32)C(=O)O1 (stereo not drawn)	.	.	/	.	.	/
COc1ccc(C2C=C(c3ccc(C)cc3)Nc3ncnn32)cc1 (stereo not drawn)	.	.	.	.	?	.
SMILES	A549 tox	rTrxR1 inhibitor	mIDH1 inhibitor	TrxR1 substrate	Nrf2 block	Mito fusion act
CCCNC(=S)N1CCN(c2nc(-c3ccc(C)cc3)cs2)CC1	.	.	.	.	23µM	.
CCc1nnc(NC(=O)CCC(=O)N2CCN(Cc3ccc(Cl)cc3)CC2)s1	.	.	.	.	23µM	.
Cc1ccc(OCC(=O)N(Cc2nc(-c3ccccc3)no2)C(C)C)cc1C	.	.	.	.	/	/
Cc1ccc(S(=O)(=O)N(C)C)cc1NC(=O)c1cc(-c2ccco2)nc2ccccc12	.	3.5µM	.	.	.	.
CCCCOc1ccc(CNC(=O)CCCN2C(=O)CSc3c2c(C)nn3-c2ccccc2)cc1	.	.	.	.	29µM	/
CC12CCC(C(=O)N3CCN(C(c4ccccc4)c4ccccc4)CC3)(OC1=O)C2(C)C (stereo not drawn)	.	.	.	.	23µM	.
COC(=O)c1ccccc1NC(=O)c1sc2nc(C)cc(C)c2c1NC(=O)c1ccccc1Cl	.	?	.	.	.	/
COc1ccc(-c2cc(N)n(S(=O)(=O)c3c(F)c(F)c(F)c(F)c3F)n2)cc1OC	.	2.82µM	.	.	/	.
COc1cc(C(=O)NCc2cc3ccccc3n2C)cc(OC)c1OC	.	.	.	.	.	.
O=C(OC1CCCCC1)c1ccc2c(c1)C1C=CCC1C(C(=O)O)N2 (stereo not drawn)	/	/	/	/	/	.
Cc1cc2c(s1)c1cnn(Cc3cccc4cccnc34)c(=O)c1n2C	.	/	/	/	.	/
CC(C)Oc1ccc(-c2nc(-c3cccnc3)no2)cc1	/	.	/	.[0.0914 µM]	/	/
c1ccc(CNCc2nnc(-c3cc4ccccc4[nH]3)o2)cc1	.	/	/	/	.	/
CC(=O)c1cccc(OCc2cc(C(=O)N3C[C@H]4CC[C@H]3C4)no2)c1	.	.	.	.	?	.
O=C(NCc1cccc(Cl)c1)c1oc(=O)c2ccccc2c1-c1ccccc1	.	.	.	.	.	/
COc1cc2ccccc2cc1-c1nnc(COc2ccccc2)o1	.	.	.	.	.	10µM
CCC(C)S(=O)(=O)c1oc(-c2cccs2)nc1S(=O)(=O)c1ccccc1 (stereo not drawn)	?	0.71µM	.	.	?	/
Cc1ccc(NC(=O)Cc2n[nH]c(=O)c3ccccc23)cc1S(=O)(=O)N1CCCCCC1	.	.	.	.	10µM	.
COC(=O)c1ccc(Cn2ncc3c4sc(C)cc4n(C)c3c2=O)cc1	.	/	/	/	.	/
CC(CCc1ccc(O)cc1)NC(c1ccccc1)c1ccc(Cl)cc1 (stereo not drawn)	?	.	.	.	23µM	.
COc1ccc(NS(=O)(=O)c2ccc(C)c(C(=O)N(C)CCc3ccc(OC)c(OC)c3)c2)cc1	.	.	.	.	21µM	.
CCCCn1c(SCC(=O)Nc2nnc(CC)s2)nc2c1c(=O)n(C)c(=O)n2C	.	.	.	.	8.2µM	.
CCc1nnc(NC(=O)CSc2nnc(-c3ccco3)n2CCOC)s1	.	.	.	.	.	5.6µM
NCC(=O)c1c[nH]c2ccccc12	/	.	/	.	/	/
CC(C)n1c(SCC(=O)Nc2nc3c(s2)CCCC3)nc2c1c(=O)n(C)c(=O)n2C	.	.	.	.	23µM	.
COc1ccccc1NC(=O)CSc1nnc2c3ccccc3n(C(C)C)c2n1	?	.	.	.	18µM	/

Source: PubChem BioAssay
